Results published in ChEMBL document CHEMBL1961873, “Compounds: GSK PKIS; Assays: Nanosyn kinase panel” (2012).

How the values were obtained:
[1] = biological target: Mitogen-activated protein kinase kinase kinase kinase 4 (Homo sapiens) (UniProt O95819); conditions: at 1 µM;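 further: reported figure is an averaged inhibition value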
[2] = biological target: Dual specificity mitogen-activated protein kinase kinase 1 (Homo sapiens) (UniProt Q02750); conditions: at 0.1 µM
[3] = biological target: Dual specificity mitogen-activated protein kinase kinase 1 (Homo sapiens) (UniProt Q02750); conditions: at 1 µM
[4] = biological target: Misshapen-like kinase 1 (Homo sapiens) (UniProt Q8N4C8); conditions: at 0.1 µM
[5] = biological target: Misshapen-like kinase 1 (Homo sapiens) (UniProt Q8N4C8); conditions: at 1 µM
[6] = biological target: T1, Serine/threonine-protein kinase 4 (Homo sapiens) (UniProt Q13043); conditions: at 0.1 µM
T1 sequence (whole entry): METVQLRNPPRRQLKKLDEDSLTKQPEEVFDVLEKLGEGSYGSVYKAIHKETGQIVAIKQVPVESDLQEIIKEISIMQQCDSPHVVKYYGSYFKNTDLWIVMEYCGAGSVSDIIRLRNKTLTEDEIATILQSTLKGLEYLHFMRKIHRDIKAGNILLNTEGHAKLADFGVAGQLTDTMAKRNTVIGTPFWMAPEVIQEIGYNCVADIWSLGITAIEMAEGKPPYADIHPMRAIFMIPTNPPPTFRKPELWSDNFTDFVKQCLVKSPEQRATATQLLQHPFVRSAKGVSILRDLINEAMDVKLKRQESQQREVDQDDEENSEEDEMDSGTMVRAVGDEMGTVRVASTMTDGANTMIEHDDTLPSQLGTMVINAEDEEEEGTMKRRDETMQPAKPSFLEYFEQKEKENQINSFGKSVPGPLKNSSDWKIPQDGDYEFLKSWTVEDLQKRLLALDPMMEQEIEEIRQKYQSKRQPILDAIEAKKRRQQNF

[7] = biological target: T1, Serine/threonine-protein kinase 4 (Homo sapiens); conditions: at 1 µM
[8] = biological target: T2, Serine/threonine-protein kinase 3 (Homo sapiens) (UniProt Q13188); conditions: at 0.1 µM
T2 sequence (whole entry): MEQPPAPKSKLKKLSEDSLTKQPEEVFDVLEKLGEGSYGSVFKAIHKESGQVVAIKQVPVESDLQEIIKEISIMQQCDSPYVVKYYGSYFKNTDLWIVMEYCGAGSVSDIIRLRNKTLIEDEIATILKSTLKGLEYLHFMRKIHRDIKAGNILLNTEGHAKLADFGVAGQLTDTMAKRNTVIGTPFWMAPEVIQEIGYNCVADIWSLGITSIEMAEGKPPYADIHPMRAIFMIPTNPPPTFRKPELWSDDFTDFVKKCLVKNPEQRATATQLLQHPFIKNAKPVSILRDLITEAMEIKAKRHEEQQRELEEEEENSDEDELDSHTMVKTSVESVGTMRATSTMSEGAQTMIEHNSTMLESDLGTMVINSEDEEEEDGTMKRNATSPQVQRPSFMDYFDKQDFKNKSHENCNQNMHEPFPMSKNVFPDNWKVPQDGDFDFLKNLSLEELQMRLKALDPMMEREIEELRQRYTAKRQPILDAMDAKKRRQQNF

[9] = biological target: T2, Serine/threonine-protein kinase 3 (Homo sapiens); conditions: at 1 µM
[10] = biological target: Serine/threonine-protein kinase 26 (Homo sapiens) (UniProt Q9P289); conditions: at 0.1 µM
[11] = biological target: Serine/threonine-protein kinase 26 (Homo sapiens) (UniProt Q9P289); conditions: at 1 µM
[12] = biological target: Serine/threonine-protein kinase PAK 1 (Homo sapiens) (UniProt Q13153); conditions: at 0.1 µM
[13] = biological target: Serine/threonine-protein kinase PAK 1 (Homo sapiens) (UniProt Q13153); conditions: at 1 µM
[14] = biological target: Serine/threonine-protein kinase PAK 2 (Homo sapiens) (UniProt Q13177); conditions: at 0.1 µM
[15] = biological target: Serine/threonine-protein kinase PAK 2 (Homo sapiens) (UniProt Q13177); conditions: at 1 µM
[16] = biological target: Serine/threonine-protein kinase PAK 3 (Homo sapiens) (UniProt O75914); conditions: at 0.1 µM
[17] = biological target: Serine/threonine-protein kinase PAK 3 (Homo sapiens) (UniProt O75914); conditions: at 1 µM
[18] = biological target: Serine/threonine-protein kinase PAK 5 (Homo sapiens) (UniProt Q9P286); conditions: at 0.1 µM
[19] = biological target: Serine/threonine-protein kinase PAK 5 (Homo sapiens) (UniProt Q9P286); conditions: at 1 µM
[20] = biological target: Serine/threonine-protein kinase PAK 6 (Homo sapiens) (UniProt Q9NQU5); conditions: at 0.1 µM;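 further: mean PAK6 inhibition reported from the GSK PKIS screen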

Sequence of Serine/threonine-protein kinase PAK 3 (Homo sapiens) (O75914 whole entry, looked up): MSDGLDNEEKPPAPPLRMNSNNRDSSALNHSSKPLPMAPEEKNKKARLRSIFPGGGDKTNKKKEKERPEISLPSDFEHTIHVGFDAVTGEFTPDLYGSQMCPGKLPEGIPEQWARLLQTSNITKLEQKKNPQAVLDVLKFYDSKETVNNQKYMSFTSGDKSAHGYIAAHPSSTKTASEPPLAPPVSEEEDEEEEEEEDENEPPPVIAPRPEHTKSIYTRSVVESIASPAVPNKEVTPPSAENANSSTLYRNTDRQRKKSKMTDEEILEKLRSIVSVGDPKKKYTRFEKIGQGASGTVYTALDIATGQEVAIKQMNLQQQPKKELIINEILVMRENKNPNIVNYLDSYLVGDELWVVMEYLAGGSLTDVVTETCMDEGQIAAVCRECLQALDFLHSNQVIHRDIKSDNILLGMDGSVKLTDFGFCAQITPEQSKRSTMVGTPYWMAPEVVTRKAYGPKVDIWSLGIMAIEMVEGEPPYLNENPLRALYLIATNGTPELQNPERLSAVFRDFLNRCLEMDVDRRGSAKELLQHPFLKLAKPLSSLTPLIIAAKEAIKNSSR
Sequence of Mitogen-activated protein kinase kinase kinase kinase 4 (Homo sapiens) (O95819 2-1239 limits assumed): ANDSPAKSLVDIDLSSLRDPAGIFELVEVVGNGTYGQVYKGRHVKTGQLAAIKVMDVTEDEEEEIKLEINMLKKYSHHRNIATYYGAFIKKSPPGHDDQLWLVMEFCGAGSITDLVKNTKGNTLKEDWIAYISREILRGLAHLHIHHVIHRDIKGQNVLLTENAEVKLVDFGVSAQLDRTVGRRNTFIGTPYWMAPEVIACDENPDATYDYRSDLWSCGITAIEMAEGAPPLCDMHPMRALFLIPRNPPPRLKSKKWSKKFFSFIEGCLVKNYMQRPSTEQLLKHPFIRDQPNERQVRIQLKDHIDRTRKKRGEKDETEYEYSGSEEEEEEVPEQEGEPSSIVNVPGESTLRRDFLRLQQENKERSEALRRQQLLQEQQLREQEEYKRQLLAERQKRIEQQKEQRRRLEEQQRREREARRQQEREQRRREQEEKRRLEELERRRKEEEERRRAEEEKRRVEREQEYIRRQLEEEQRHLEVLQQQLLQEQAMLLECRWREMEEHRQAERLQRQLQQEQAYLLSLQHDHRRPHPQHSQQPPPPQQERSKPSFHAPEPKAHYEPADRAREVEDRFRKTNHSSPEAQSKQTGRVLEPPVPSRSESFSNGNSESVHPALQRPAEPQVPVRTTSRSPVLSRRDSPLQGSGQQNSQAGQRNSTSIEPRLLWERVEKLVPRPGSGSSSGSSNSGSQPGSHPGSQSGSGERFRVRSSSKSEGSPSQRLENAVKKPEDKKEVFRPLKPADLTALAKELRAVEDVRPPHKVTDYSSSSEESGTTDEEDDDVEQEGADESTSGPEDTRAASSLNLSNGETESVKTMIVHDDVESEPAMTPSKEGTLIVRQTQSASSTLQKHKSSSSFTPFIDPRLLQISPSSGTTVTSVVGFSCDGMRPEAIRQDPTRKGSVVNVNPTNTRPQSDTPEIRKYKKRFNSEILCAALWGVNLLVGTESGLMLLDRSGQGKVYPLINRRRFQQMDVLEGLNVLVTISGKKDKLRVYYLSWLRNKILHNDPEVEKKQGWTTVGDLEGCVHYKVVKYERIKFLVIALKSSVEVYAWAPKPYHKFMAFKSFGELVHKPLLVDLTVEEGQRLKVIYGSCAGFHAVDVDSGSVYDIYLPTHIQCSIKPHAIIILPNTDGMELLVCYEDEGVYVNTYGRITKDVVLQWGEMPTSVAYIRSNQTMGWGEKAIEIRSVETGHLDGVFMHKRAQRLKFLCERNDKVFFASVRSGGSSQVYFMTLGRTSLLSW
Sequence of Serine/threonine-protein kinase PAK 5 (Homo sapiens) (Q9P286 whole entry, looked up): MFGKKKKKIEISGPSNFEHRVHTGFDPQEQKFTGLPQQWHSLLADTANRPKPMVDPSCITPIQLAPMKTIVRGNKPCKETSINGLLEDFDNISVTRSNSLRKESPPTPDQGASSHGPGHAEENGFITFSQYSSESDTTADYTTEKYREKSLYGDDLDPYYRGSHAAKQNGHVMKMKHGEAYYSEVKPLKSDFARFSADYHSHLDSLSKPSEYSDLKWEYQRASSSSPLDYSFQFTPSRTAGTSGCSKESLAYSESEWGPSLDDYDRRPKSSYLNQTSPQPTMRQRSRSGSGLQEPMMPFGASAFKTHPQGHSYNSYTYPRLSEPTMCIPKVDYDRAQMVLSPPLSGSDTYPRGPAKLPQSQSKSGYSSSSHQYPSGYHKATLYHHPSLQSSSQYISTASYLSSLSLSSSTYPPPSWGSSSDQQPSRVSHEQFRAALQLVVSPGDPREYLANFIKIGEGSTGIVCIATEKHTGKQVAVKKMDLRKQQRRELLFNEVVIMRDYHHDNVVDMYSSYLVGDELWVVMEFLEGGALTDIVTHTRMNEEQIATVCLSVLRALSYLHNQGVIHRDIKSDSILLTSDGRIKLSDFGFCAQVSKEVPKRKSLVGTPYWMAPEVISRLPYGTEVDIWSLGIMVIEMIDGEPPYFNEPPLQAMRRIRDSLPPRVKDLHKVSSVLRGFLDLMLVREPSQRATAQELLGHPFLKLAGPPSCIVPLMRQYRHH
Sequence of Misshapen-like kinase 1 (Homo sapiens) (Q8N4C8 whole entry, looked up): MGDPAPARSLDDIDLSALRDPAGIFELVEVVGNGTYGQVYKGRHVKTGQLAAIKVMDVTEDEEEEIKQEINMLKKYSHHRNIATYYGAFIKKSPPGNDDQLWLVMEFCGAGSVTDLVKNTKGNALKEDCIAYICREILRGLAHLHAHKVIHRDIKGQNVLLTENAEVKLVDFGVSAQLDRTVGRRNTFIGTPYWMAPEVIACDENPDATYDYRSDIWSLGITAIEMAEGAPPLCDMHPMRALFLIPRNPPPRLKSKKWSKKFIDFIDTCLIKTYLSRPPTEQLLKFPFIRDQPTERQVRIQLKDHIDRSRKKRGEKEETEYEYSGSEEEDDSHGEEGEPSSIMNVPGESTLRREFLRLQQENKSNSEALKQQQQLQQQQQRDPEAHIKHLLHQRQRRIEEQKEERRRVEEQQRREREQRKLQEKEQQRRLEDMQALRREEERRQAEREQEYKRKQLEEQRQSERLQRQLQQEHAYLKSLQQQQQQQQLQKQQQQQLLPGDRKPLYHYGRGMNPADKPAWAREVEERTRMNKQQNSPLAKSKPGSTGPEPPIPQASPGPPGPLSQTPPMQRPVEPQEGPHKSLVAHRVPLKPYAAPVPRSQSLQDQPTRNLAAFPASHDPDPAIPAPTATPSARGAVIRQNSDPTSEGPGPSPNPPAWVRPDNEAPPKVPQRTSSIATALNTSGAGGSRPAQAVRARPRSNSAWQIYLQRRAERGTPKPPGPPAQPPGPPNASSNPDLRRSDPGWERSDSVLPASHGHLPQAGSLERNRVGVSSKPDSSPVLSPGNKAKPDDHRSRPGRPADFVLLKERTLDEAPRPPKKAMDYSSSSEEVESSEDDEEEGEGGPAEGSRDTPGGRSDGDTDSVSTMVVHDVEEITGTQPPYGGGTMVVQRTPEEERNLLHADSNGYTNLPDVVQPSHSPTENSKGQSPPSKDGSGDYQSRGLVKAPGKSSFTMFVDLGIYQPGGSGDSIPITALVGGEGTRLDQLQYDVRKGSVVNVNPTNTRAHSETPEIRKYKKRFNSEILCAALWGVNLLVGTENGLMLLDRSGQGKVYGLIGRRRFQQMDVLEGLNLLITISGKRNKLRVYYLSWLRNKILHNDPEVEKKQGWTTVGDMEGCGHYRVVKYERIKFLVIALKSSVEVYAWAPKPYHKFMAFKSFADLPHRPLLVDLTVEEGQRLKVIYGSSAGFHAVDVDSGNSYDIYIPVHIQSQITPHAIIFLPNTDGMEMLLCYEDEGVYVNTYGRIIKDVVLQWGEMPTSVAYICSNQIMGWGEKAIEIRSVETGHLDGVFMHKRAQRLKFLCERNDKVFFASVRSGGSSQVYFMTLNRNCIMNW
Sequence of Serine/threonine-protein kinase PAK 2 (Homo sapiens) (Q13177 whole entry): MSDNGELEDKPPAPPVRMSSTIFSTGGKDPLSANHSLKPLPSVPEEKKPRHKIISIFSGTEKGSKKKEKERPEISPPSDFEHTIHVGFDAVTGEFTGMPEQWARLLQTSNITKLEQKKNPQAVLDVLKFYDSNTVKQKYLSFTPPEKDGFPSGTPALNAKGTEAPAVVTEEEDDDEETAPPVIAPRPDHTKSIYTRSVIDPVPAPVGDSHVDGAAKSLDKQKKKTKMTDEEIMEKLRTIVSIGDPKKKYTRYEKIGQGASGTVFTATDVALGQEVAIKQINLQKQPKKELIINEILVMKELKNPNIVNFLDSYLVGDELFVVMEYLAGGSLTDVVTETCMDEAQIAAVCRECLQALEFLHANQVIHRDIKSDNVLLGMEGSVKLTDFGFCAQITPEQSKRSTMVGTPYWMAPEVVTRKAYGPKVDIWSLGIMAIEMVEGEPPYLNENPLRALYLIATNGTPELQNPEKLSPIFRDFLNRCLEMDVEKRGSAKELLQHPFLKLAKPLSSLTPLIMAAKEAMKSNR
Sequence of Serine/threonine-protein kinase PAK 1 (Homo sapiens) (Q13153 whole entry): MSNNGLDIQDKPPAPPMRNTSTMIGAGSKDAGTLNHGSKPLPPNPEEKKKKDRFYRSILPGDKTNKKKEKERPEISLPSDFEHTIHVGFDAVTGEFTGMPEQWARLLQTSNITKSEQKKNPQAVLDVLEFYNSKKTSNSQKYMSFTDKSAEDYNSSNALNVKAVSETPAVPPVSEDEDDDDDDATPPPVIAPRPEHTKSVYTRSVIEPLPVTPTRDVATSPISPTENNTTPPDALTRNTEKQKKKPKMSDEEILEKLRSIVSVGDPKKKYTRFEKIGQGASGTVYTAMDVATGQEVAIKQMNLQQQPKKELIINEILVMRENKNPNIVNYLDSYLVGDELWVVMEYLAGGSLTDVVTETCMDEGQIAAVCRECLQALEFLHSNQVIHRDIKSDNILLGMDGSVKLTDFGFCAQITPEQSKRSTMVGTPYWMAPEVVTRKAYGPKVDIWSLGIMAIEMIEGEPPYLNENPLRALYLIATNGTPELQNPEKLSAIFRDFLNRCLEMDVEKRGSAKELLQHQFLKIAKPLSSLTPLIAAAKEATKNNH

In the case of `COC(=O)Nc1nc2cc(Oc3ccc(NC(=O)Nc4ccccc4)cc3)ccc2[nH]1`, the inhibition [1] is reported as 12.9%, the inhibition [2] is reported as 3.88% and the inhibition [3] is reported as 2.45%. It also gave an inhibition [4] of 5.15%, an inhibition [5] of 11.3% and an inhibition [6] of 3.7%. It also gave an inhibition [7] of 4.62%, an inhibition [8] of 5.39% and an inhibition [9] of 6.48%. It also gave an inhibition [10] of -0.23%, an inhibition [11] of 0.25% and an inhibition [12] of 0.78%. The inhibition [13] was 3.46%, the inhibition [14] was 1.73% and the inhibition [15] was 0.63%. It also gave an inhibition [16] of 3.68%, an inhibition [17] of 4.15% and an inhibition [18] of -3.58%. For the same molecule, the inhibition [19] was -3.97% and the inhibition [20] was -4.28%.
In the case of `COc1cccc(Nc2nccc(-c3cnn4ncccc34)n2)c1`, the inhibition [1] is reported as 63.2%, the inhibition [2] is reported as 3.11% and the inhibition [3] is reported as 29.1%. It also gave an inhibition [4] of 11.1%, an inhibition [5] of 57.6% and an inhibition [6] of 6.23%. It also gave an inhibition [7] of 30%, an inhibition [8] of 5.37% and an inhibition [9] of 24.6%. For the same molecule, the inhibition [10] was 1.55%, the inhibition [11] was 3.21% and the inhibition [12] was 2.05%. The inhibition [13] was 2.16%, the inhibition [14] was 1% and the inhibition [15] was 2.62%. It also gave an inhibition [16] of 1.1%, an inhibition [17] of 1.63% and an inhibition [18] of 8.25%. It also gave an inhibition [19] of 5.51% and an inhibition [20] of 1.43%.
For `CS(=O)(=O)CCNCc1ccc(-c2ccc3ncnc(Nc4ccc(OCc5cccc(C(F)(F)F)c5)cc4)c3c2)o1`, the inhibition [1] was 6.36%, the inhibition [2] was 3.29% and the inhibition [3] was 5.38%. For the same molecule, the inhibition [4] was 5.26%, the inhibition [5] was 3.68% and the inhibition [6] was 3.43%. For the same molecule, the inhibition [7] was 5.83%, the inhibition [8] was 4.6% and the inhibition [9] was 5.04%. The inhibition [10] was -1.93%, the inhibition [11] was 0.42% and the inhibition [12] was 8.38%. The inhibition [13] was 7.33%, the inhibition [14] was 1.38% and the inhibition [15] was 3.12%. The inhibition [16] was 5.6%, the inhibition [17] was 9.88% and the inhibition [18] was 4.72%. The inhibition [19] was 5.29% and the inhibition [20] was -8.96%.
For `COc1cc(Nc2ncc(-c3ccccc3)o2)cc(OC)c1`, the inhibition [1] was 18.8%, the inhibition [2] was 4.41% and the inhibition [3] was 3.91%. The inhibition [4] was 8.63%, the inhibition [5] was 19.5% and the inhibition [6] was 3.72%. It also gave an inhibition [7] of 6.2%, an inhibition [8] of 6.11% and an inhibition [9] of 6.9%. The inhibition [10] was -1.04%, the inhibition [11] was -4.28% and the inhibition [12] was 6.86%. For the same molecule, the inhibition [13] was 6.69%, the inhibition [14] was 1.76% and the inhibition [15] was 1.6%. For the same molecule, the inhibition [16] was 4.74%, the inhibition [17] was 3.26% and the inhibition [18] was 2.83%. It also gave an inhibition [19] of 4.51% and an inhibition [20] of 0.07%.
In the case of `COc1ccccc1-c1cc(/C=C2\C(=O)Nc3ncc(Br)cc32)cc(Br)c1O`, the inhibition [1] is reported as 14%, the inhibition [2] is reported as 6.54% and the inhibition [3] is reported as 5.7%. The inhibition [4] was 5.71%, the inhibition [5] was 13.3% and the inhibition [6] was 6.41%. It also gave an inhibition [7] of 8.19%, an inhibition [8] of 7.78% and an inhibition [9] of 8.09%. It also gave an inhibition [10] of 2.55%, an inhibition [11] of 13.5% and an inhibition [12] of 6.7%. It also gave an inhibition [13] of 6.23%, an inhibition [14] of 1.92% and an inhibition [15] of 2.48%. The inhibition [16] was 4.55%, the inhibition [17] was 5.35% and the inhibition [18] was 0.29%. The inhibition [19] was 0.44% and the inhibition [20] was -1.24%.
`CC1=C(C(=O)Nc2ccc3[nH]nc(C)c3c2)C(c2ccc(C(F)(F)F)cc2)CC(=O)N1` (stereo not given) was tested, and the inhibition [1] was 1.55%, the inhibition [2] was 6.17% and the inhibition [3] was 36.5%. The inhibition [4] was 4.68%, the inhibition [5] was 4.08% and the inhibition [6] was 5.04%. The inhibition [7] was 7.56%, the inhibition [8] was 5.03% and the inhibition [9] was 5.46%. The inhibition [10] was -1.47%, the inhibition [11] was -2.31% and the inhibition [12] was 4.1%. The inhibition [13] was 3.72%, the inhibition [14] was 1.78% and the inhibition [15] was 1.55%. For the same molecule, the inhibition [16] was 2.35%, the inhibition [17] was 2.95% and the inhibition [18] was 10.3%. For the same molecule, the inhibition [19] was -2.13% and the inhibition [20] was -0.15%.
In the case of `O=C(O[C@H]1CN[C@H](C#Cc2cc3ncnc(Nc4ccc(OCc5cccc(F)c5)c(Cl)c4)c3s2)C1)N1CCOCC1`, the inhibition [1] is reported as 8.44%, the inhibition [2] is reported as 6.24% and the inhibition [3] is reported as 5.74%. It also gave an inhibition [4] of 6.37%, an inhibition [5] of 9.94% and an inhibition [6] of 4.18%. For the same molecule, the inhibition [7] was 8.15%, the inhibition [8] was 5.87% and the inhibition [9] was 6.61%. The inhibition [10] was -0.22%, the inhibition [11] was -0.1% and the inhibition [12] was 8.7%. The inhibition [13] was 7.32%, the inhibition [14] was 1.91% and the inhibition [15] was 2.46%. It also gave an inhibition [16] of 6.61%, an inhibition [17] of 6.74% and an inhibition [18] of 6.46%. It also gave an inhibition [19] of 0.44% and an inhibition [20] of -7.35%.
